Screen size: about 350,000 compounds; about 31,000 (8.9%) were called active. About 15% were inconclusive and are not listed. The entries come from a sample that favours actives as a whole. A call without a number means that no potency is given here. Where a structure was tested more than once in an assay, its records may differ in their call. Values without a mark were called inactive. The call rests on the fitted dose curve; in most records, active means well fitted inhibition curve with a large enough effect; inconclusive means small, poorly fitted or top-dose-only effect; inactive means no such curve, though single readings can be large or run the other way.
target: Histone-lysine N-methyltransferase EHMT2 (Homo sapiens) (UniProt Q96KQ7); experiment: qHTS Assay for Inhibitors of Histone Lysine Methyltransferase G9a; details: G9a H3K9 monomethylation, AlphaScreen, 2 h; series mostly up to 59 µM; further: nearly all actives have a fitted effect of over 75% in size
Sequence (Q96KQ7 913-1193 limits assumed): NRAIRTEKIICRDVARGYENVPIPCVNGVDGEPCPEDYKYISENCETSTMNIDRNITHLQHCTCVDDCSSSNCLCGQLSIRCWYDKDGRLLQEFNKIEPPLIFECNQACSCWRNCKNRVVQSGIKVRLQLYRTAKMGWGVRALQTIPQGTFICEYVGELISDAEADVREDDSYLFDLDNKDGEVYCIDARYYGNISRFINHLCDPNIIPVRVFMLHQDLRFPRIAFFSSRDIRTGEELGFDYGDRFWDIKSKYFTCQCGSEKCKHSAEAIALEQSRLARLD
Method in brief: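 Signal arises when biotinylated H3K9 peptide, once monomethylated, bridges streptavidin donor and antibody-captured acceptor beads. Enzyme at 20 nM was preincubated 15 min with test compounds; peptide 500 nM and SAM 20 uM then reacted for 2 h.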
Potency means the concentration at half of the fitted maximal effect.

| SMILES | activity, negative = inhibition | Potency |
| --- | --- | --- |
| COc1ccccc1N1CC(C(=O)NCCN2C(=O)S/C(=C\c3cccnc3)C2=O)CC1=O (stereo not given) | 2.97% [at 12.7 µM] |  |
| O=C(CC1(O)C(=O)N(CN2CCOCC2)c2ccccc21)c1ccccc1 (stereo not given) |  | inactive |
| COc1ccccc1/C=N/N1CCN(Cc2ccccc2Cl)CC1 | 7.68% [at 0.501 µM] |  |
| O=C1c2ccccc2C(=O)N1c1cccc2ccccc12 |  | inactive |
| CCc1ccccc1NC(=O)c1cnn(-c2ccc(F)cc2)c1C1CCNCC1 |  | inactive |
| O=C(COC(=O)c1ccc([N+](=O)[O-])cc1Cl)NC(=O)c1ccccc1 |  | inactive |
| CCOc1ccc(NC(=O)CN(C)C(=O)Cn2c(=O)cnc3ccccc32)cc1OCC |  | inactive |
| CC(C)OC(=O)c1ccc(COc2ccc3ccc(=O)oc3c2)o1 |  | inactive |
| Cc1cc(C)cc(NC(=S)NCCCN2CCOCC2)c1 |  | inactive |
| COc1ccc(Cl)cc1S(=O)(=O)N1CCN(CC(=O)C(C)(C)C)CC1 |  | 44.7 µM (active) |
| CNC(=S)NNC(=O)c1cccn(Cc2ccccc2)c1=O |  | inactive |
| CCC(=O)c1ccc(OCC(=O)N(CC)CC2COc3ccccc3O2)cc1 (stereo not given) | 1.74% [at 102 µM] |  |
| O=S(=O)(N/N=C\c1cccn1-c1ccccc1)c1ccc2ccccc2c1 |  | 31.6 µM (active) |
| CN(C(=O)CSc1nnc(-c2ccc(C(C)(C)C)cc2)n1C)C1CCS(=O)(=O)C1 (stereo not given) | 1.39% [at 12.7 µM] |  |
| Cc1ccc(CCCOC(=O)C[N+]2(C)CCCC2)cc1 |  | 15.8 µM (active) |
| COc1ccc(Cn2ccnc2SCC(=O)NCc2ccco2)cc1 |  | inactive |
| CCOCCCNCc1cc(Br)ccc1OCC | 1.6% [at 12.7 µM] |  |
| CCn1c(SCC(=O)NCC2CCCO2)nc2ccccc21 (stereo not given) | 19.8% [at 12.7 µM] |  |
| CN1CCN(c2ccc(S(=O)(=O)Nc3ccccc3)cc2[N+](=O)[O-])CC1 |  | inactive |
| O=C(Nc1ccc(S(=O)(=O)N2CCc3ccccc3C2)cc1)c1ccccc1 | 46.5% [at 12.7 µM] |  |
| Nc1ccc(S(=O)(=O)NC(=O)c2ccccc2)cc1 |  | inactive |
| COC(=O)CN1C(=O)[C@H]2[C@@H](/C=C/c3ccccc3)N3C(=O)CN(Cc4ccccc4)C(=O)[C@@]3(Cc3ccccc3)[C@H]2C1=O |  | inactive |
| COc1ccc(OC)c(CNC(=O)CN2C(=O)CCn3nc(-c4cn(C)c5ccccc45)cc32)c1 |  | inactive |
| COc1cc(OC)c(C(=S)N2CCCC2)cc1OC | 10.9% [at 0.501 µM] |  |

| SMILES | activity, negative = inhibition | Potency |
| --- | --- | --- |
| C/C(=N\NC(=O)COc1c(C)cccc1C)c1cccs1 |  | inactive |
| Cc1cccc(C)c1OCCN1CCOCC1 |  | 11.2 µM (active) |
| O=C(NCCCN1CCOCC1)c1cc(-c2ccc(Cl)cc2)on1 |  | inactive |
| COc1cc2ccccc2cc1C(=O)Nc1ccc(N2CCOCC2)cc1 |  | inactive |
| O=C(COC(=O)Cn1cnc2ccccc2c1=O)NCC12CC3CC(CC(C3)C1)C2 |  | inactive |
| COc1ccc(CNC(=O)COC(=O)CCS(=O)(=O)c2ccc(C)cc2)cc1OC |  | inactive |
| Cc1c(NC(=S)NCc2ccc(F)cc2)cccc1[N+](=O)[O-] |  | 39.8 µM (active) |
| Cn1c(CC2Sc3ccccc3NC2=O)nnc1SCC(=O)c1ccc(Cl)cc1 (stereo not given) |  | 14.1 µM (active) |
| COc1ccc(N=Nc2ccc(O)c(P(=O)(c3ccccc3)c3ccccc3)c2)cc1 |  | inactive |
| CCN(CC)c1ccc(NC(=O)CCc2nnc3ccc(N4CCCCC4)nn23)c(C)c1 |  | 44.7 µM (active) |
| CCc1ccc(NC(=O)N2CCN(C(=O)c3nsc4ccccc34)CC2)cc1 |  | inactive |
| Cc1ccc(C(=O)NNC(=O)c2ccncc2)cc1S(=O)(=O)N1CCCCC1 |  | inactive |
| CCC(C)(C)c1ccc(OCC(=O)N(C)C)c(C(C)(C)CC)c1 |  | inactive |
| CC(=O)N1CCc2cc(Br)cc(S(=O)(=O)CCC(=O)NCCc3ccc(Cl)cc3)c21 |  | inactive |
| Cc1c(Cl)cccc1NC(=O)c1noc2c1CCCC2 |  | inactive |
| O=C(c1ccc[nH]c1=S)N1CCN(S(=O)(=O)c2ccc(Br)cc2Cl)CC1 |  | 8.91 µM (active) |
| O=C(O)Cc1sc(-c2ccccc2)nc1-c1cccs1 |  | inactive |
| CC(C)(C)OC(=O)N1CCC(c2c(C(=O)NCCc3ccsc3)cnn2-c2ccc(F)cc2F)CC1 |  | inactive |
| CN(C)c1ccc(/C=N/NC(=O)c2ccc(Cn3cc(Br)cn3)o2)cc1 |  | 39.8 µM (active) |
| Cc1nnc(NC(=O)/C=C/c2ccco2)s1 |  | 31.6 µM (active) |
| Cc1cccc(Nc2nc(C)nc(N)c2S(=O)(=O)c2ccccc2)c1 |  | inactive |
| CCc1nnc(NC(=O)CCC(=O)N2CCN(c3cc(C)ccc3C)CC2)s1 |  | inactive |
| COc1cc2nc(SCC(=O)Nc3ccccc3F)n3nc(-c4ccccc4)nc3c2cc1OC |  | inactive |
| CCc1nnc(SCc2nc(-c3cccc(C)c3)oc2C)c2cc3sc(C)cc3n12 |  | inactive |

| SMILES | activity, negative = inhibition | Potency |
| --- | --- | --- |
| COc1ccc(N2C(=O)CC(SC(C)C)C2=O)cc1 (stereo not given) |  | inactive |
| CC(C)(C)SCCSC1=CC(=O)CC(c2ccccc2)C1 (stereo not given) |  | inactive |
| COc1cccc(C(=O)Nc2ccc(N3CCN(C(=O)c4ccco4)CC3)cc2)c1 |  | inactive |
| O=c1c(-c2cccc(Cl)c2)c[nH]n1-c1ccccc1 | 3.35% [at 2.33 µM] |  |
| COc1ccc(CCC(=O)NCc2ccc3c(c2)CCN3C(=O)c2ccc(F)cc2)cc1 |  | inactive |
| COc1ccc(CNC(=O)c2ccc(NC(=O)N3CC4CCCN4c4ccccc43)cc2)cc1 (stereo not given) |  | 7.08 µM (active) |
| CCOc1ccc(Cn2c(SCCCCC#N)nc3c2c(=O)n(C)c(=O)n3C)cc1OCC |  | 35.5 µM (active) |
| CCOc1cc(/C=N/NC(=O)CN2CCCCC2)ccc1O |  | inactive |
| O=C(CCCN1C(=O)/C(=C/c2cccs2)SC1=S)Nc1ccc(O)cc1 |  | inactive |
| CCOC(=O)N1CCN(Cc2nc3ccc([N+](=O)[O-])cc3c(=O)n2-c2cccc(OC)c2)CC1 |  | 39.8 µM (active) |
| O=C(N/N=C/c1ccc(Br)o1)c1cncc(Br)c1 |  | inactive |
| COc1cc(C(=O)NCc2cc3cc(Cl)ccc3n2C)cc(OC)c1OC |  | inactive |
| CC1CCN(CCC(=O)Nc2ccccc2)CC1 |  | inactive |
| Cc1ccc2nc(/C(C#N)=C/c3ccc(-c4ccc(C(=O)OC(C)C)cc4)o3)[nH]c2c1 |  | inactive |
| COCC1CCN(C(=O)C2CCC(=O)N(CC3CCCCC3)C2)CC1 (stereo not given) | 77.4% [at 102 µM] |  |
| O=C(Nc1ccc(Cl)c(Cl)c1)c1ccccc1NC(=O)C1CC=CCC1C(=O)O (stereo not given) | -7.21% [at 102 µM] |  |
| COCCNc1ccc(-c2n[nH]c(=O)c3ccccc23)cc1[N+](=O)[O-] |  | inactive |
| Cc1ccc(N(Cc2cc(=O)[nH]c3ccccc23)C(=O)CCl)cc1 |  | 11.2 µM (active) |
| O=S(=O)(NCCc1ccncc1)c1ccccc1 |  | inactive |
| Cc1ccccc1OCCSc1nc2ccc(NC(=O)c3ccco3)cc2s1 |  | inactive |
| CCc1cccc(C)c1NS(=O)(=O)c1ccc(-c2cc(C)no2)s1 |  | inactive |
| COc1ccc(Cl)cc1CSc1ncn[nH]1 |  | inactive |
| CC(=O)N1CCN(CC(c2ccccc2)c2ccccc2)CC1 | -30.3% [at 102 µM] |  |
| O=c1cc2nc(-c3ccccc3)nc(SCCOc3ccc(Cl)cc3)n2[nH]1 |  | inactive |

| SMILES | activity, negative = inhibition | Potency |
| --- | --- | --- |
| CSc1ccccc1NC(=O)c1cnc2sc(C)cn2c1=O |  | inactive |
| Cc1cccc(NC(=O)CSc2nnc(CNC(=O)c3cccc(C)c3)n2-c2ccccc2)c1 |  | inactive |
| CN(C)S(=O)(=O)c1ccc(C(=O)N(Cc2cccnc2)c2nc3c(F)cc(F)cc3s2)cc1 |  | inactive |
| O=C(C[n+]1cc(-c2ccc(Cl)c(Cl)c2)n2c1CCC2)c1cccs1 |  | inactive |
| COc1ccccc1C(=O)CSc1cccc[n+]1[O-] | -25.8% [at 102 µM] |  |
| Cc1ccc(NC(=O)Cc2ccc(NC(=O)N3CCCCc4ccccc43)cc2)cc1 |  | inactive |
| COC(=O)c1ccccc1NC(=O)Cn1c(=O)n(-c2cccc(C(F)(F)F)c2)c(=O)c2c(C)c(C)sc21 |  | inactive |
| CN(C)C(CNC(=O)c1ccc(OCc2cn3ccccc3n2)cc1)c1ccco1 (stereo not given) |  | inactive |
| C=CCNc1nnc(SCC(=O)N2CCCCC2)c2ccccc12 |  | 50.1 µM (active) |
| Cc1ccc2nc(N3CCN(c4cccc(Cl)c4)CC3)c3nnnn3c2c1 |  | inactive |
| COc1ccccc1CNc1nc2ccc(Cl)cc2n2cnnc12 |  | inactive |
| CC(C)(C)c1ccc(C(=O)NCCC(=O)NCc2ccco2)cc1 |  | 44.7 µM (active) |
| CCNC(=S)NNC(=O)c1ccc2ncccc2c1 |  | inactive |
| COCCNC(=O)c1ccc2nc(Cc3ccc(OC)c(OC)c3)oc2c1 |  | inactive |
| COc1cccc(NC(=O)C(=O)NCC(c2ccc3c(c2)OCO3)N2CCN(C)CC2)c1 (stereo not given) |  | inactive |
| Cc1ccc(CN2CCN(Cc3cn(C)nc3-c3ccccc3)CC2CCO)o1 (stereo not given) | 2.66% [at 102 µM] |  |
| COc1ccc(CCN(C)C(=O)C2CCCN(Cc3ccc(OC)c(OC)c3)C2)cc1OC (stereo not given) | -16.1% [at 0.501 µM] | 5.01 µM (active) |
| COc1ccc(CC(=O)N/N=C/c2cc([N+](=O)[O-])cc(Br)c2O)cc1 |  | inactive |
| CCOc1ccccc1Nc1ccc2nonc2c1[N+](=O)[O-] |  | inactive |
| COc1ccc(-c2c(C)c3ccc(O)c(CN4CCN(C)CC4)c3oc2=O)cc1OC |  | inactive |
| CN1CCN(C(CNC(=O)c2ccccc2F)c2ccc3c(c2)OCO3)CC1 (stereo not given) |  | inactive |
| Cc1ccc(NC(=O)c2ccc(CN3CC(=O)N4CCCCC4C3=O)cc2)c(Cl)c1 (stereo not given) |  | inactive |

Reference: PubChem BioAssay AID504332 (National Center for Advancing Translational Sciences (NCATS), 2011)
